# Source: PubChem BioAssay AID1259416 (Broad Institute, 2018)
# The campaign covered roughly 69,000 compounds. About 2,600 (3.8%) were called active. What follows is part of a selection rich in actives, with near analogues and random picks from the rest. A number with no mark means an inactive call. Rule as the data show it: active = activity change below about -70% (passing the limit was not always enough); inconclusive = no clear call, values can overlap the other calls.
# Test: inhibitors of Toxoplasma growth in IFN-γ-primed hosts – cell-based, primary screen (AID 1259416);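 also: host cells are HeLa cells infected with Toxoplasma gondii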
# Conditions: Toxoplasma gondii growth in IFN-gamma-treated host cells; hits give low values; concentration not given here
row,Structure (SMILES),"activity change, negative = inhibition"
1,COc1ccc(-c2nc(Nc3ccc(C(C)C)cc3)c3ccccc3n2)cc1,-22%
2,COCc1cnc2n1CCN(C(=O)c1oc3ccccc3c1C)C2C (stereo not drawn),1.32%
3,CCc1c2c(nc3ccc(O)cc13)-c1cc3c(c(=O)n1C2)COC(=O)[C@]3(O)CC,-86.3% (active)
4,N#Cc1ccc(C(=O)N2CCC3C2CCC(=O)N3c2cccnc2)cc1 (stereo not drawn),-20.1%
5,CO[C@H](c1ccccc1)c1n[nH]c(Cc2ccccc2)n1,0.899%
6,COc1ccc2c3c(n(C)c2c1)[C@H](CO)N(C(=O)Nc1cccc(F)c1)CC31CN(Cc2nccs2)C1,-24.3%
7,CSc1ccc(C2c3[nH]c4ccccc4c3CCN2C(=O)c2cc3ccccc3[nH]2)cc1 (stereo not drawn),-96.3% (active)
8,O=C(Nc1nc(-c2ccc(Br)cc2)cs1)c1c(O)c2ccccc2[nH]c1=O,8.75%
9,Cc1ccc(-c2nc3c(s2)CN(C(=O)Nc2ccc(C)cc2C)CC3)cc1,210%
10,O=C(N[C@H]1C[C@H]2C(=O)NCC(=O)N2C1)c1cccc(Cn2cccn2)c1,-5.16%
11,CO[C@@H]1CN(C)C(=O)c2cc(NC(=O)NC3CCCCC3)ccc2OC[C@H](C)N(CC2CCOCC2)C[C@H]1C,-30.9%
12,CC(C)(O)CC[C@@H](O)[C@](C)(O)[C@@H]1CC[C@@]2(O)C3=CC(=O)[C@@H]4C[C@@H](O)[C@@H](O)C[C@]4(C)[C@@H]3CC[C@]12C,12.2%
13,Cc1nc(-c2cccc(F)c2)sc1CCNC(=O)C12CC3CC(CC(C3)C1)C2,-46.4%
14,Cc1ccc(-c2cc(C(=O)Nc3ccc4c(c3)N(S(C)(=O)=O)CCC4)[nH]n2)cc1,-78.5% (active)
15,CCC(C(=O)OC)N1CCOc2c(O)cc(-c3ccc(C)s3)cc2C1 (stereo not drawn),-5%
16,COc1cccc(C2=NN(C(=O)C(C)C)C(O)(C(F)(F)F)C2)c1 (stereo not drawn),-0.0765%
17,O=C(Oc1ccc(Cl)cc1)c1snnc1-c1ccccc1,-78% (active)
18,CN1C(=O)CCc2cc(C(=O)NC3CCCC3)ccc21,9.57%
19,COc1cccc(-c2nc3c(s2)CN(C(=O)Nc2ccc(C)c(F)c2)CC3)c1,-89.9% (active)
20,CC(Cc1ccco1)NC(=O)c1nc(Nc2ccccc2)c2ccccc2n1 (stereo not drawn),-47%
21,Cc1cccn2cc(C(=O)NC[C@@H]3CCNC[C@H]3O)nc12,-3.48%
22,COc1ccc(Cl)cc1S(=O)(=O)N1CCC(c2nc(C(=O)N(C)C)c(C)o2)CC1,-56%

row,Structure (SMILES),"activity change, negative = inhibition"
1,Fc1ccc(Cl)cc1-c1nc(Nc2ccncc2)c2nccnc2n1,-81% (active)
2,Cc1cc(CN(C)C(=O)c2coc(COc3ccc4sc(C)nc4c3)n2)on1,12.7%
3,COC(=O)c1c(NCc2c(C)noc2C)c2cccc(Cl)c2[nH]c1=O,7.07%
4,Clc1ccc(Cn2ncc3c(NCc4cccnc4)ncnc32)cc1,-81.5% (active)
5,CCN(CC)C(=O)[C@@H]1C[C@H](N)CN1C(=O)Cc1ccc(F)c(C)c1,3.3%
6,COc1cccc(-n2c(=O)c(C(=O)NC(C)c3ccccc3)c(O)c3cccnc32)c1 (stereo not drawn),-12.7%
7,COc1cccc(C(=O)Nc2ccc(-c3nc(Cn4nc(C)c(C)c4C)c(C)o3)cc2)c1,-97.6% (active)
8,CC(C)N1CCN(C(=O)c2csc(-c3ccc(N4CCCC4)nc3)n2)CC1,-27.3%
9,Cc1nc2nc(Cc3ccc(Cl)cc3)[nH]n2c(=O)c1Cc1ccccc1,4.81%
10,COCC12CCCOC1CCN(S(=O)(=O)C1CC1)C2 (stereo not drawn),5.49%
11,COc1cc(-c2nc(CN3[C@@H]4CC[C@H]3CNC(=O)C4)c(C)o2)cc2c1OCO2,-3.36%
12,CCC(c1ccccn1)N(C)C1CCNCC1 (stereo not drawn),16.8%
13,COC(=O)c1cc(NC(=O)S(=O)(=O)c2ccccc2)cc(C(=O)OC)c1,86.5%
14,CC1CCCN(C(=O)CCNc2c(-c3ccc(F)cc3)nc3cnccn23)C1 (stereo not drawn),229%
15,O=C(Nc1cnc2n1CCCC2)c1ccccc1-n1cncn1,-1.83%
16,O=C1c2ccc(Nc3ccc(F)cc3F)cc2CCc2ccc(OC[C@H](O)CO)cc21,-74% (active)
17,O=C1CCCN1CC1CN(c2ncc(F)cn2)Cc2nccn2C1 (stereo not drawn),4.1%
18,CCSCCN(C(=O)c1nnc2nc(C)cc(C)n12)C1CCCCC1,-3.21%
19,CN(C[C@@H]1[C@H](c2ccccc2)[C@@H](CO)N1Cc1ccccn1)S(C)(=O)=O,2.44%
20,O=C(NC1CCCCC1)c1nc(Nc2ccccc2)c2ccccc2n1,-55.7%
21,CCCN1CCN(C(=O)c2nc(-c3cccc(F)c3)n3c2CCCCC3)CC1,3.76%
